Screening data deposited in PubChem BioAssay by National Center for Advancing Translational Sciences (NCATS).
LASV entry inh = inhibitors of Lassa virus binding or cell entry | Lassa virus pseudotype entry inhibition, cell reporter | Potency, µM (top dose mostly 37.9 µM), inactives show top-dose activity change, negative = inhibition, usual class: inhibitors | 1.2% of 300,000 active; calls by dose curve; tested in HEK293 cells; note: potency is the fitted concentration of half-maximal effect; nearly all actives have a fitted effect of over 50% in size
HCMV antiviral = inhibitors of human cytomegalovirus; HFF cells, HCMV-luciferase reporter, 72 h; hits give low values; activity change, negative = inhibition, % at 57.5 µM; 4.5% of 410,000 active; AID 1259415; in the data active = activity change below about -60%; inconclusive = no clear call, values can overlap the other calls; inactive = above about -39%
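HFF cells seeded 16 h at 37C, treated with compounds, infected with luciferase-reporter HCMV at MOI 1 PFU/cell; luciferase read at 72 h post infection, normalized to buffer-only and Salinomycin controls.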
MARV entry inh = inhibitors of Marburg virus binding or cell entry | 1.8% of 300,000 active | Marburg virus pseudotyped entry inhibition, cell reporter | Potency, µM (top dose mostly 37.8 µM), inactives show top-dose activity change, negative = inhibition, actives largely listed as inhibitors; calls by dose curve; tested in HEK293 cells; note: potency is the fitted concentration of half-maximal effect
Vaccinia Venus = vaccinia inhibition (Venus reporter) | Vaccinia virus Venus reporter expression, fluorescence | Potency, µM (series often up to 36.5 µM), for inactives: top-dose activity change, negative = inhibition, usual class: inhibitors | AID 720580 | 0.46% of 330,000 active; calls by dose curve; tested in A549 cells; note: potency is the fitted concentration of half-maximal effect; nearly all actives have a fitted effect of over 30% in size
VACV mCherry inh = vaccinia inhibition (mCherry reporter); Potency, µM (top dose mostly 36.5 µM), for inactives: top-dose activity change, negative = inhibition, hits mostly inhibitors; Vaccinia virus mCherry reporter infection, fluorescence; 0.63% of 310,000 active; calls by dose curve; tested in A549 cells; note: potency is the fitted concentration of half-maximal effect; nearly all actives have a fitted effect of over 35% in size
HCV inh = blocks hepatitis C virus. Huh7.5.1 HCVcc-Cre infection, luciferase reporter, 44 h. Potency, µM (doses to about 41.8 µM), without a hit: top-dose activity change, negative = inhibition, hits mostly inhibitors. 3.4% of 340,000 active. AID 651820; active = well fitted inhibition curve with a large enough effect; inconclusive = small, poorly fitted or top-dose-only effect, or another doubt; inactive = no such curve, though single readings can be large or run the other way; note: potency is the fitted concentration of half-maximal effect
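Antiviral activity was scored by luciferase reporter output from cells infected with HCVcc-Cre (~0.5 moi) in presence of compound, 44 h infection period, cells seeded 1,000/well 4 h prior.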
* hit, by the source's call; i = inactive; ? = inconclusive; / = not tested or not shown; [ ] = remark or other dose. Hits are enriched below; roughly 7.8% of the tested compounds scored in any of these assays. % is set by controls: 0 for no effect and ±100 for the full control effect.

SMILES | LASV entry inh | HCMV antiviral | MARV entry inh | Vaccinia Venus | VACV mCherry inh | HCV inh
COC(=O)C1=C(C)NC(C)=C(C(=O)OC)C(N2C(=O)CCC2=O)C1 (centres undefined) | / | -85.2* | / | / | / | /
CCOc1ccc(NC(=O)CN2CCCC2c2cccs2)cc1S(=O)(=O)N1CCCCC1 (centres undefined) | ? | ? | ? | -19.7% | -0.5% | ?
Cc1c(C(=O)N2CCCC2)oc2c1-c1nn(CC(=O)NCc3ccccc3F)cc1CC2 | -12.4%[46.1 µM] | -64.5* | / | -24.6% | -29.5% | /
COc1cc(OC)cc(C(=O)Nc2ccc(NC(=O)c3ccco3)c(C)c2)c1 | -5.6%[46.1 µM] | 4.8 | ? | -9.8% | -23.0% | ?
CC(=O)Nc1cccc(OCCCNC(=O)c2ccc(C(C)(C)C)cc2)c1 | / | 31.6 | / | / | / | 10µM*
COc1ccc(NC(=O)c2ccco2)cc1NC(=O)c1ccc(C)c(C)c1 | ? | -3.5 | -16.2%[46.1 µM] | -5.9% | 1.1% | /
O=C(OCC(=O)N1CCN(C(=O)c2ccco2)CC1)c1cn(-c2ccccc2)nc1-c1ccccc1 | ? | 7.1 | -19.5% | ? | / | 2.82µM*
O=C(Nc1ccc(S(=O)(=O)N2CCOCC2)cc1)c1ccc([N+](=O)[O-])s1 | ? | 6.1 | -5.7%[46.1 µM] | 1.4% | ? | 8.91µM*
Cc1cccc(OCCNC(=O)c2cc(C3CC3)nc3c2cnn3C(C)C)c1 | / | -7.0 | / | -7.6% | i | /
O=C(Nc1nc(-c2ccccc2)cs1)C1CCCN(S(=O)(=O)c2cccc([N+](=O)[O-])c2)C1 (centres undefined) | ? | 0.9 | ? | / | / | -28.6%
COc1ccc(CCNC(=O)c2ccc(N(C)S(=O)(=O)c3ccc(C)cc3)cc2)cc1 | ? | -11.3 | -22.1%[46.1 µM] | -26.5% | ? | 10µM*
CC(Nc1nc(-c2ccc(F)cc2)cs1)c1nc2cc(Cl)c(N3CCCCC3)cc2n1CCOCCO (centres undefined) | / | -18.3 | / | ? | ? | ?
Cc1ccc(CNC(=O)C2CCN(c3nn4cc(-c5ccc(F)cc5)nc4s3)CC2)cc1 | 13.5%[46.1 µM] | 0.0 | / | -3.7% | -8.3% | /
O=c1c2sc3ccccc3c2n(Cc2ccc(Cl)cc2)c(=O)n1Cc1ccco1 | 19.6%[46.1 µM] | 40.0 | -10.3%[46.1 µM] | -8.5% | -8.9% | /
S=C(NCc1ccco1)N1CCN(c2nc(-c3ccccc3)cs2)CC1 | 0.4% | ? | -19.7%[46.1 µM] | -18.9% | -21.5% | ?
CSCC[C@H](NC(=O)c1ccc(Cl)c([N+](=O)[O-])c1)c1nc2ccccc2[nH]1 | -29.1% | 23.0 | 10µM* | -7.7% | -18.0% | -7.8%
CC1(C(=O)Nc2ccc3nc[nH]c3c2)CCN1C(=O)c1ccccc1CCc1ccccc1 (centres undefined) | / | ? | / | -4.2% | 9.2% | /
CCOC(=O)c1c(NC(=O)COC(=O)c2ccc(Cl)nc2)sc(C(=O)N(C)C)c1C | 16.7% | -18.6 | 13.3% | -17.5% | -16.0% | -8.6%
O=Cc1ccc([B-](F)(F)F)o1 | / | 4.9 | / | / | / | /
COc1ccc(NC(=O)Cc2ccsc2)cc1S(=O)(=O)N1CCCCC1 | ? | -7.8 | -24.8% | -17.6% | i | ?
COC(=O)c1ccc(CN2CCOc3ccc(C(O)c4cccnc4)cc3C2)cc1 (centres undefined) | / | / | / | -8.1% | -17.9% | /
COc1ccc(CN2CCNC(=O)C2CC(=O)N(C)C2CCCCC2)cc1OC (centres undefined) | / | -1.7 | / | -6.6% | -13.8% | /
N#CCc1ccc(NS(=O)(=O)c2ccc(C3CCCCC3)cc2)cc1 | -0.4% | -64.2* | ? | -15.9% | i | ?
Cc1ccc(-c2nc3c4ccccc4n(CC(=O)NCc4ccc(F)cc4)c(=O)n3n2)cc1 | 10.6%[46.1 µM] | -10.5 | / | 1.0% | -1.1% | /
Cc1ccc(S(=O)(=O)NC(C)(C)CN2CCNCC2)cc1 | -21.4%[46.1 µM] | -21.2 | ? | -8.0% | -18.2% | ?
SMILES | LASV entry inh | HCMV antiviral | MARV entry inh | Vaccinia Venus | VACV mCherry inh | HCV inh
COCCNC(=O)C(C)(C)n1cc(-c2ccc(OC)c(OC)c2)cn1 | / | 4.7 | / | / | / | /
N#Cc1ccc(CN2CCN(C(=O)CNC(=O)Cc3cccc4ccccc34)CC2)cc1 | ? | -68.0* | ? | -12.2% | ? | ?
COc1ccc(CC(=O)Nc2cccc(/C(C)=N/NC(=O)C3(C)CC3(Br)Br)c2)cc1 (centres undefined) | / | 27.6 | / | / | / | 10µM*
O=C1COCc2ccc(-c3cccc(CO)c3)cc2N1CCc1ccccc1 | / | -3.6 | / | / | / | /
Cc1ccc2c(=O)cc(C(=O)Nc3sc4c(c3C(N)=O)CCCC4)oc2c1 | 11.3%[46.1 µM] | 6.4 | 2.7%[46.1 µM] | -6.3% | -22.3% | /
COc1c(/C=N/Nc2nc(N3CCCCC3)nc(N3CCCCC3)n2)cccc1[N+](=O)[O-] | -18.2% | -91.5* | ? | -10.9% | -1.9% | ?
O=C(OCc1ccccc1)c1cccc(-c2nnc(-c3ccccc3)o2)c1 | -0.8% | 20.1 | 28.4% | / | / | -1.3%
CCCCOc1ccc(C(=O)NCCc2csc(-c3ccc(OC)cc3)n2)cc1 | ? | -60.8* | / | ? | ? | /
CCCCCC(O)(c1ccc(OC)cc1)C(CN1CCOCC1)c1ccccc1 (centres undefined) | ? | -60.6* | ? | -11.4% | -26.0% | ?
CCOc1ccccc1NC(=O)c1c(NC(=O)c2cccc(C)c2)sc2c1CCCC2 | 13.4%[46.1 µM] | -85.0* | / | -0.9% | -13.2% | /
Cc1cccc(Cl)c1N=CN1c2ccccc2-n2cccc2C1CCc1ccccc1 (centres undefined) | / | 8.1 | / | / | / | /
COc1ccc(C(C(=O)NCC2CCCO2)N(Cc2cccs2)C(=O)c2snc(C(N)=O)c2N)cc1 (centres undefined) | ? | -101.3* | 3.16µM* | 24.5% | 1.3% | ?
COc1ccc(-c2nc(C#N)c(NCc3ccc(F)cc3)o2)cc1OC | -1.4% | 25.4 | 0.1% | 12.6µM* | / | 3.55µM*
